40 sequences from the OligoGym collection can be followed below.
Note: reference of the scale not given here.

The first assay has as its target KCNRG. As to the kind of experiment: pooled miR-30 sensor sort-seq; sequence = guide strand. The settings on record: shRNA.
In turn, TTTTGTCTTCAGAAGATACTGT registered a sensor-assay potency score (higher = more potent) of 0.229.
Sequence TTCTAGTGCTGACCAAATGAAA yielded a sensor-assay potency score (higher = more potent) of -1.49.
TTTTATAGAAACATACCTGACT displayed a sensor-assay potency score (higher = more potent) of -0.489.
As to TAGAAACATACCTGACTCCAGT, the sensor-assay potency score (higher = more potent) is -0.214.
TTTGTCTTCAGAAGATACTGTT displayed a sensor-assay potency score (higher = more potent) of -0.101.
Still for that read-out and setting: the value for TTTTGGTGTTTCATTCGTGATG was -1.02.
As for TATGATGATAGTCTCTGGTTTT, the sensor-assay potency score (higher = more potent) is -0.744.
Turning to TACTGTTCTAGTGCTGACCAAA, the sensor-assay potency score (higher = more potent) was -1.23.
For TTGTCTTCAGAAGATACTGTTC, the sensor-assay potency score (higher = more potent) is -0.478.
Same read-out and setting: the value for TCTGGTATGATGATAGTCTCTG was 0.569.

For a further assay, the target named is KCNS2. The description is as above. The settings on record: shRNA.
TTAAACTGAGTTCACTTGGTGA gave a sensor-assay potency score (higher = more potent) of -0.682.
TACTCCTTACACCATAACCATA: the sensor-assay potency score (higher = more potent) is -1.82.
With TTTAAACTGAGTTCACTTGGTG, the sensor-assay potency score (higher = more potent) was found to be 0.664.
For TCGAAGTAGAACTCCCGCTGGA, the sensor-assay potency score (higher = more potent) is -0.212.
As to TGCTCCACGATTTCGAACCTAG, the sensor-assay potency score (higher = more potent) was -0.681.
TTACACCATAACCATAAGGTGC came in with a sensor-assay potency score (higher = more potent) of -1.42.
In turn, TTTATGGGCATAATAGTCCCTT came in with a sensor-assay potency score (higher = more potent) of -0.514.
On the same count and under the same terms, as for TAGGGCATTCTTGAAGAACTTG, the figure is -0.408; as for TAGTCCCTTAAATTGACCGAAG, -1.33.
On the same count and under the same terms, the value for TAGAAATGCAGCACGTAGGGGA was 0.48; that for TTCTTTGTAGCTGTATTTCAAA was -1; that for TAGAATAGCGTACACGATGGAC was -0.475.

The next assay concerns the target KCTD3. The assay is described as above. The settings on record: shRNA.
Turning to TATCAATAAATATAGCACCAGT, the sensor-assay potency score (higher = more potent) is -0.952.
On the same count and under the same terms, as for TTGCATTTAAAGCTACTCGTTC, the figure is -0.407; as for TGATTCTGTAACACACAGCAAA, -1.06.
In turn, TGTAGTACAGTCAACAGCCTGG came in with a sensor-assay potency score (higher = more potent) of 0.267.
Sequence TTGAGTAGCTCTTCTTCGGTTG showed a sensor-assay potency score (higher = more potent) of -0.328.
The same measure, in the same setting: the value for TTATCTTTCATTCGCAAGGGGA was -0.381; that for TAGTTATAGGAACAACATCTTG was -1.48.
Turning to TTGTAGTACAGTCAACAGCCTG, the sensor-assay potency score (higher = more potent) was -1.16.
As to TTTGAGTAGCTCTTCTTCGGTT, the sensor-assay potency score (higher = more potent) was -0.151.
With TTTAAATTTACAATTACCCTAT, the sensor-assay potency score (higher = more potent) turned out to be 0.0082.
AGGAACAACATCTTGAACCTGC returned a sensor-assay potency score (higher = more potent) of -0.641.

The target of the next assay is KDELR1. The assay is described as above. The settings on record: shRNA.
Sequence TAGAGTGAGATGTAGTTGGTGA had a sensor-assay potency score (higher = more potent) of 0.498.
On the same count and under the same terms, the value for TTGAAGAGATAGAGCGTGCGGT was -0.25.
Still for that read-out and setting: the value for TTGCTCACCATGAACAGCTGCG was -0.0886.
On to TAGACCACCTTCATACACGTGT, for which the sensor-assay potency score (higher = more potent) turned out to be 0.283.
Sequence AGGAACTCCACTCTGAACGTGT returned a sensor-assay potency score (higher = more potent) of -0.99.
TAGGACTTTGGTGATATAGAGG gave a sensor-assay potency score (higher = more potent) of -1.32.
TTGAGCAGTAGCAAGATGATGG: the sensor-assay potency score (higher = more potent) was -0.401.
